# In PubChem BioAssay AID2501 (Southern Research Specialized Biocontainment Screening …, 2010):
# In all, about 2,200 compounds went through this assay and about 1,200 (55%) were called active. Cut-off not given; nearly all actives show IC50 up to about 92 µM. The set was probably picked from earlier hits. The list shows a part of the results.
# Test: counter assay for TAg ATPase ADP read-out – biochemical, ADP-Hunter, fluorescence, counter-screen (AID 2501);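 further: purified T antigen ATPase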
# Conditions: series mostly up to 100 µM
row,Structure (SMILES),IC50
1,Cc1nc(N)sc1N=Nc1c(C)n(C)n(-c2ccccc2)c1=O,10.3 µM (active)
2,COc1cc(/C=C2/C(=O)c3cccc([N+](=O)[O-])c3C2=O)c(Br)cc1O,23.4 µM (active)
3,Cc1cc2ccccc2n1CCNC(=O)COc1ccc2ccccc2c1,inactive
4,O=C(COc1cccc2cccnc12)N/N=C/c1ccc(O)cc1,73.5 µM (active)
5,N#Cc1c(Nc2ccccc2Cl)s[nH]c1=O,inactive
6,COc1cc(/C=N/Nc2nc(=O)[nH]nc2C)ccc1O,6.46 µM (active)
7,N=c1c2c(ncn1CCCO)Oc1ccc3ccccc3c1C2c1ccccc1 (stereo not given),inactive
8,Oc1ccc(-c2cn3ccccc3n2)cc1O,5.62 µM (active)
9,Cc1cc(NC(=O)CN2CCN(c3ccc(O)cc3)CC2)no1,4.08 µM (active)
10,Nc1ccc(Nc2ccccc2)c(S(=O)(=O)O)c1,4.02 µM (active)
11,CCN(CC)C(=S)SSC(=S)N(CC)CC,inactive
12,CCC(=O)N1CCc2cc(S(=O)(=O)N(C)c3ccc(OC)cc3OC)ccc21,inactive
13,COc1cc([N+](=O)[O-])ccc1NC(=O)Oc1ccc(NC(C)=O)cc1,4.33 µM (active)
14,c1nc2sc3c(c2c2nnnn12)CCC3,inactive
15,CN(CC(=O)Nc1ccccc1Br)C(=O)c1cc(S(=O)(=O)N(C)C)ccc1N1CCCC1,inactive
16,COc1cc(/C=N/NS(=O)(=O)c2ccc(C)c([N+](=O)[O-])c2)ccc1O,8.36 µM (active)
17,O=C(O)CC1S/C(=N/N=C/C2CC=CCC2)NC1=O (stereo not given),inactive
18,O=C(CCn1c(=O)oc2cc(Cl)ccc21)Nc1ccc(O)cc1,3.84 µM (active)
19,COc1ccc2c(c1)C(=O)Cc1ccccc1O2,inactive
20,Cc1c(C=NCCOCc2ccccc2)cnn1C,inactive
21,COc1cc(/C=N/NC(=O)c2ccc3c(c2)OCCO3)cc(Cl)c1O,6.64 µM (active)
22,CN(C)c1nn(C(=O)Nc2ccc(Cl)cc2Cl)cc1-c1ccccc1,14.8 µM (active)

row,Structure (SMILES),IC50
1,O=C(N/N=C/c1ccc(O)c(O)c1)c1cccc(S(=O)(=O)N2CCCCC2)c1,10.5 µM (active)
2,Cc1cc(/C=C(\C#N)C(=O)NC2CCCCCC2)c(C)n1C,inactive
3,COc1ccc(-c2c(C)n([O-])c3c([n+]2=O)CCCCC3)cc1OC,inactive
4,O=[N+]([O-])c1ccc(SCCc2ccncc2)cc1,inactive
5,Oc1ccc(O)cc1,7.46 µM (active)
6,CCn1c(C)nc2cc(C(=O)N/N=C/c3ccc(OC)c(O)c3)ccc21,3.58 µM (active)
7,Cc1ccc(C)n1-c1ccncc1,inactive
8,COc1ccc(N=Cc2nc(-c3ccccc3)oc2OC(C)=O)cc1,inactive
9,Oc1ccc2ccccc2c1C=Nc1ccc(N2CCOCC2)cc1,2.74 µM (active)
10,O=[N+]([O-])c1ccc2c(c1N1CCCCC1)=NC1(CCCCC1)[N+]=2[O-],inactive
11,COc1cc(/C=C(\C#N)c2ccccn2)cc(OC)c1O,4.83 µM (active)
12,COc1cc(/C=N/NC(=O)CCn2nnc3ccccc32)ccc1O,3.56 µM (active)
13,Cc1cc(C)nc(SCc2cc(=O)c(OC(=O)c3ccc(S(=O)(=O)N4CCCC4)cc3)co2)n1,inactive
14,CSC1=NS(=O)(=O)c2c(C)nn(C)c2S1,inactive
15,CCOC(=O)c1[nH]nc(-c2cc(CC)c(O)cc2O)c1-c1cscn1,7.84 µM (active)
16,Nc1ccc2c(c1)-c1ccccc1S(=O)(=O)N2,2.89 µM (active)
17,COc1ccc(C(=O)/C=C(\C)Nc2ccc(NC(C)=O)cc2)cc1,17.8 µM (active)
18,O=C(O)CN1C(=O)/C(=C\C(Br)=C\c2ccccc2)SC1=S,inactive
19,C=CC(=O)Oc1ccc(N2Cc3ccccc3C2=O)cc1,8.19 µM (active)
20,COc1ccc(-c2nnc(SCC(=O)c3ccc[nH]3)n2-c2ccccc2)cc1,inactive
21,Cn1c(=O)c2c([nH]c(=S)n2Cc2ccc(Cl)cc2)n(C)c1=O,16 µM (active)
22,COc1ccccc1NC(=O)c1c([N+](=O)[O-])cnn1C,inactive

row,Structure (SMILES),IC50
1,C=CCOc1c(CNc2ccc3[nH]c(=O)[nH]c3c2)cccc1OC,3.28 µM (active)
2,CC(=O)NCCc1c[nH]c2ccc(O)cc12,7 µM (active)
3,Nc1nc(-c2ccco2)cs1,10.8 µM (active)
4,COc1cc(/C=N/NC(=O)c2ccoc2C)cc(OC)c1O,18.5 µM (active)
5,COc1cccc(CNc2ccc3[nH]c(=O)[nH]c3c2)c1OCc1ccccc1,3.98 µM (active)
6,O=C(O)COc1ccccc1C(Nc1cccnc1)c1cc(Cl)c2cccnc2c1O (stereo not given),inactive
7,N#Cc1c(-c2ccccc2)nc(SCC(=O)N2c3ccccc3Sc3ccccc32)[nH]c1=O,inactive
8,O=S(=O)(c1cccs1)N1CN(CC2CCCO2)c2nc3ccccc3nc21 (stereo not given),inactive
9,COc1cc(NC(=O)COc2ccccc2C)ccc1NC(=O)c1ccco1,inactive
10,COC(=O)CCC(=O)OC1(C)C(=O)C=C2C=C3CCCN3C=C2C1=O (stereo not given),inactive
11,CSc1ncc(CN2CCCC(C(=O)Nc3ccc(-c4ccco4)cc3)C2)cn1 (stereo not given),inactive
12,CCOC(=O)N1CCN(C(=O)c2ccc3c(SCC(=O)O)c4c(nc3c2)CCCC4)CC1,inactive
13,O=c1ccc2cc(O)c(O)cc2o1,11.3 µM (active)
14,O=C(Cn1c(=O)oc2ccccc21)Nc1n[nH]c(=S)s1,88.8 µM (active)
15,CN1CSC2=C(C#N)C(c3cccc(OCc4ccccc4)c3)CC(=O)N2C1 (stereo not given),21.8 µM (active)
16,C=CCOc1ccccc1CNc1ccc2[nH]c(=O)[nH]c2c1,5.14 µM (active)
17,Cc1ccc(-c2cc(-c3ccco3)c(C#N)c(=O)[nH]2)cc1,inactive
18,C=CCOc1cccc(CNc2ccc3[nH]c(=O)[nH]c3c2)c1,4.29 µM (active)
19,Cc1cc(C)c2c(c1)NC(C(=O)O)C1CC=CC21 (stereo not given),inactive
20,O=C1CC(c2ccccc2)c2cccc(F)c21 (stereo not given),inactive
21,C/C(=N/NC(=O)CSc1nc2ccccc2n1C)c1ccc(O)cc1,6.92 µM (active)
